FECH block = inhibitors of human ferrochelatase. 20,000 tested, 3.3% active. calls only at 10 µM (by protocol). purified FECH, Ni-mesoporphyrin absorbance 550 nm. P22830;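 active = enzyme reaction rate more than 3 SD below the solvent-only control wells on the same plate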;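 also: lower slope than DMSO wells means FECH inhibition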
Target sequence (P22830 whole entry, looked up): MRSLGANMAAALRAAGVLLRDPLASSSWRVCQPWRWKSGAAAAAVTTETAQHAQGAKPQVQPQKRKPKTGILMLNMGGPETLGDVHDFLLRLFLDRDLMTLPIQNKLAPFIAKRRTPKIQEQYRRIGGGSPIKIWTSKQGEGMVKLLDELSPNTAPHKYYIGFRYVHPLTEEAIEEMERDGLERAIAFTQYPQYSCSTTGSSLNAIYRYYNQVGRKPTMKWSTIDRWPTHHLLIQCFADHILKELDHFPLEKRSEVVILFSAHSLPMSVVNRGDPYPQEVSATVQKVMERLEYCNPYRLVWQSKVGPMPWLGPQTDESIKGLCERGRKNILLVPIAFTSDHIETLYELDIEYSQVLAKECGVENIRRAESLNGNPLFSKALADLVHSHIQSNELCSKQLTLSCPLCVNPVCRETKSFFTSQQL
* = called active by the depositor; i = inactive; + = active, no number. Only a selection was taken, and hits are over-represented in it overall.

SMILES	FECH block
CCC(=O)Nc1ccc(Nc2nc(C)cc(N3CCCCC3)n2)cc1	i
CCN1C(SCC(=O)Nc2ccccc2C)=NS(=O)(=O)c2ccccc21	+
CCC(=O)Nc1ccccc1-c1nnc(SCC(=O)Nc2ccc(C)cc2C)[nH]c1=O	i
CN1CCCn2nc(C(=O)N3CCN(CC4CCCO4)CC3)cc2C1 (stereo not drawn)	i
O=C(CNCc1ccccc1)N1CCOC(C(F)(F)F)C1 (stereo not drawn)	i
COc1cccc(NC(=O)c2nc3ccccc3n(C)c2=O)c1	i
CCCc1ccc(S(=O)(=O)NCc2nc3cccnc3n2Cc2ccccc2)cc1	+
CC(=O)c1cccc(-c2ccnc3[nH]ccc23)c1	+
CC(C)N1CC(NC(=O)c2cccc(NCc3cccs3)c2)CC1=O (stereo not drawn)	i
COc1ccc(OCCNS(=O)(=O)c2cc(N3C(=O)CCS3(=O)=O)ccc2C)cc1	i
Cc1ccc(CNC(=O)c2nc(N3CCCC3)c3oc4ccccc4c3n2)cc1	i
Cc1nc(CN(C)Cc2cccc(C(=O)Nc3cccnc3)c2)cs1	i
Cn1c(CNS(=O)(=O)c2ccc3c(c2)CCCC3)nc2cccnc21	i
Cc1ccc2cc(-c3noc(CCC(=O)Nc4ccc(F)cc4)n3)c(=O)[nH]c2c1	i
CC(C)Nc1ncc(CN2CCOC(CCc3ccccc3)C2)cn1 (stereo not drawn)	i
Cc1cc(C)c2ccc(C(=O)N3CCCC(O)(CO)C3)nc2c1O (stereo not drawn)	i
O=S(=O)(Nc1nc2n(n1)C(c1ccccc1)C=C(c1ccccc1)N2)c1ccc(Cl)cc1 (stereo not drawn)	i
CCC1=C(c2ccc(OC)cc2)S(=O)(=O)N(CC(=O)Nc2ccc(F)cc2F)C1=O	i
COc1cccc(-c2cc(N3CCN(S(=O)(=O)c4c(C)noc4C)CC3)ncn2)c1	+
Cc1ccc(N2CCN(C(=O)c3cc4n(n3)CCCN(C)C4)CC2)c(C)c1	i
COc1cccc(OCC(=O)Nc2cc(N3CCCS3(=O)=O)ccc2C)c1	i
COc1cccc(OC)c1C(=O)Nc1ccccc1Sc1c(C)c(C)nc2nc(-c3ccccc3)nn12	i
CC1CCCC(C)N1CCNC(=O)C1CCN(c2ncnc3c2nc2n3CCCCC2)CC1 (stereo not drawn)	i
Cc1cc(=O)oc2cc(C3CC(=O)Nc4[nH]ncc43)ccc12 (stereo not drawn)	i
CC(C)n1cnc2nc(CSc3ccccc3NC(=O)c3cccc(F)c3)cc(=O)n21	+
SMILES	FECH block
Cc1ccc(C(=O)N(Cc2nc3nc(C)cc(C)n3n2)c2cccc(Cl)c2)cc1	i
Cc1cc(C)n2nc(CN(C(=O)Cc3ccccc3)c3ccc(Cl)cc3)nc2n1	i
Cc1cc(S(=O)(=O)[C@H]2CS(=O)(=O)C[C@@H]2NCCc2ccc(S(N)(=O)=O)cc2)ccc1F	i
Cc1ccc(Nc2c(-c3ccc4c(c3)CCCC4)c(=O)c2=O)c(Cl)c1	i
CCc1cccc(CC)c1NS(=O)(=O)c1cc(N2C(=O)CCS2(=O)=O)ccc1C	i
Cc1ccc(N(Cc2nc3nc(C)cc(C)n3n2)S(=O)(=O)c2ccc(C)cc2)cc1	i
CC(C)n1cnc2nc(CSc3ccccc3NC(=O)c3ccc(Br)cc3)cc(=O)n21	i
O=c1cc(CNc2ccccc2)nc2nc(NCc3ccc(Cl)cc3)[nH]n12	i
Cc1cccc(S(=O)(=O)NCCn2c(CCc3ccccc3)nc3cccnc32)c1	i
O[C@H]1Cc2ccccc2[C@H]1Nc1nccc(CCC(F)(F)F)n1	i
CCN(CC)C(=O)[C@@H]1C[C@@H](N)CN1C1CCN(c2ccc3c(c2)CCC3)CC1	i
Cc1ccc(-c2cc(N3CCN(S(=O)(=O)c4ccc(CC(C)C)cc4)CC3)ncn2)cc1	i
Cc1cc(C)n(CCNC(=O)c2cccc3ccnn23)c(=O)n1	i
CC(c1ccc(C(=O)NCCN2CCNC2=O)o1)N1CCCCC1 (stereo not drawn)	i
C=Cc1ccc(CN2CCCN(Cc3ccccc3Cl)S2(=O)=O)cc1	i
CC(=O)NCCC1=CCCN(CC(=O)Nc2ccc(C)cn2)C1	i
CC(=O)Nc1cccc(-c2nc(-c3ccc4c(c3)Sc3ccccc3C(=O)N4C)no2)c1	i
CC(C)(C)NC(=O)[C@@H]1CCCC[C@@H]1C(=O)NCCc1cnc[nH]1	i
COc1ccc(CNC(=O)C2CCCN2c2nnc(N3CCCC3=O)s2)cc1OC (stereo not drawn)	+
Cc1c(Cl)cccc1NC(=O)CN1CCCN(Cc2ccccc2Cl)S1(=O)=O	+
CCn1c(CC2CCN(C(=O)c3cnccc3C)CC2)nn(C)c1=O	i
CC1CCCN(C(=O)c2[nH]cnc2C(=O)NCc2ccccc2)C1 (stereo not drawn)	i
Cc1ccccc1NCc1cc(=O)n2[nH]c(NCc3ccccc3)nc2n1	+
Cc1cccc(-c2nc3nc(CN4CCCCC4C)cc(=O)n3[nH]2)c1 (stereo not drawn)	+
COc1ccc(C(=O)N(Cc2nc3nc(C)cc(C)n3n2)c2ccccc2)cc1	i
SMILES	FECH block
CC(C)NC(=O)c1nc[nH]c1C(=O)NC1CCCc2ccccc21 (stereo not drawn)	i
Cc1cc(C)cc(S(=O)(=O)Nc2cnc(N(CC(C)C)CC(C)C)c(C(=O)O)c2)c1	i
COc1ccccc1CNC(=O)c1[nH]cnc1C(=O)NC1CCc2ccccc21 (stereo not drawn)	+
O=C1OCCCN1CCn1cnc(-c2ccccc2)c1-c1cccnc1	i
CCCc1cc(C(=O)N2C[C@@H](N)C[C@H]2C(=O)NC(C)C)ccn1	i
COc1ccc(NS(=O)(=O)c2ccc(N)c(S(N)(=O)=O)c2)cc1	+
CCCc1c(C)nc2ncnn2c1Sc1ccccc1NC(=O)c1ccccc1	+
CCC(=O)Nc1sc2c(c1-c1nc3ccccc3s1)CCN(CC)C2	i
Cc1ccc(-c2nc(N3CCN(CCN(C)C)CC3)ncc2-c2ccoc2)cc1	i
CCc1cnc(N2CCC(N3CCCC(C(=O)NC4CC4)C3)CC2)nc1 (stereo not drawn)	i
Cc1ccc(NC(=O)NCCn2c(-c3ccncc3)nc3cccnc32)cc1Cl	+
CC(C)(C)CNC(=O)c1nc[nH]c1C(=O)N1CCCC(CO)C1 (stereo not drawn)	i
CCc1c(C)nc2ncnn2c1Sc1ccc(NS(=O)(=O)c2ccc(C)cc2C)cc1	i
Cc1ccc(C2=CC(c3ccccc3Cl)n3nc(NC(=O)c4ccc(F)cc4)nc3N2)cc1 (stereo not drawn)	i
CC(C)c1nc(CCN(C)C(=O)c2ccc(Cl)cn2)no1	i
CC(CN(C)c1nc(C2CCCC2)nc2c1CNC2)N1CCOCC1 (stereo not drawn)	i
Cc1ccc(C2(O)CCN(CCC(=O)c3ccc(F)cc3)CC2)nc1	i
Cn1cnnc1Sc1ccc(-c2nccn2Cc2ccco2)o1	i
CCN1C(SCC(=O)N(C)c2ccccc2)=NS(=O)(=O)c2ccccc21	+
CCCc1cc(=O)n2[nH]c(CNc3cccc(Cl)c3)nc2n1	+
CCCC(=O)Nc1nc2n(n1)C(c1ccccc1Cl)C=C(c1ccc(Cl)cc1)N2 (stereo not drawn)	+
OCCN1CCN(c2nc(Nc3ccc(Cl)cc3)c3cnn(-c4ccccc4)c3n2)CC1	+
Cc1ccccc1CN(CCN(C)C)C(=O)c1ccc2nccn2c1	i
CCn1c(=O)n(Cc2ccccc2Cl)c(=O)c2cnc(-c3ccc(OC)cc3)nc21	i
Cc1ccccc1-c1nc2nc(CNc3cccc(Cl)c3C)cc(=O)n2[nH]1	i
COc1ccc(S(=O)(=O)NCc2nc3cccnc3n2Cc2ccccc2)cc1	i
CC(C)C(=O)Nc1nc2n(n1)C(c1c(F)cccc1Cl)C=C(c1ccccc1)N2 (stereo not drawn)	+
